Laboratory results reported in PubChem BioAssay (NCI).
This is part of a sample that, as a whole, favours compounds with a hit. Of some 83,000 tested, about 20% had one in any assay.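 Method: cells in 96-well plates; compound added at one concentration; 48 h incubation; percent growth measured; values under 10 scored active.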 Activity calls are given as the source filed them.

Tested on: HL-60(TB) leukemia
Test: NCI-60 one-dose screen, 48 h (100 = growth as untreated, 0 = no growth, -100 = all killed)
Conditions: 10 µM unless noted

Compound	growth
COc1ccc(CNc2nccnn2)cc1	69.9% (inactive)
Nc1nc2cc(O)ccc2n2cc3c(F)cccc3c12	21.7% (inactive)
O=S(=O)(O)c1cccc(Nc2ccc3ccccc3c2)c1	89.9% (inactive)
COC(=O)[C@@]12CC[C@@H](C)[C@]3(C[C@@H](c4ccoc4)OC3=O)[C@H]1CC[C@@H]1O[C@@]12C	104% (inactive)
COc1cccc(-c2nc3occn3c2-c2ccnc(NCCNS(=O)(=O)c3cccc4ccccc34)n2)c1	121% (inactive)
O=S(=O)(NCCCNc1cc(-c2cn(-c3ccccc3)nc2-c2cccc(O)c2)ccn1)c1ccc(F)cc1	30.5% (inactive)
CCOC(=O)C(CC(c1ccccc1)N1CCCCC1)[N+](=O)[O-] (stereo not given)	73.4% (inactive)
COc1ccccc1CNCCCN1C(=O)c2ccc3c4c(ccc(c24)C1=O)C(=O)N(CCCNCCCN)C3=O	-42.3% (active)
Cc1cc(N2CCN(C)CC2)nc(N(CCNc2ccnc3cc(Cl)ccc23)Cc2ccco2)n1	8.29% (active)
CCCCCCN1C(=O)/C(=c2\sc3n(c2=O)C2C(NN=3)N(CC)C(=O)N2CC)c2ccccc21 (stereo not given)	42.2% (inactive)
O=C1c2ccccc2OC=C(c2ccccc2)N1CCCCNc1ccc(F)cc1	45.3% (inactive)
Cc1ccc(C(=O)Cc2ccccc2)c(O)c1	70.9% (inactive)
COc1ccc(C2=C/C(=C\c3ccc(Cl)cc3)C(=O)N2/N=C/c2ccc(Cl)cc2)cc1	102% (inactive)
CCN1CCN(c2cc(-c3cn[nH]c3-c3cc(C)cc(OC)c3)nc(-c3cccnc3)n2)CC1	64.9% (inactive)
COc1ccc2cc1Oc1ccc(cc1)C[C@H]1c3cc(c(OC)cc3CCN1C)Oc1c(OC)c(OC)cc3c1[C@H](C2)N(C)CC3	29.8% (inactive)
O=C(NNC(=O)c1ccc(NC(=O)c2ccccn2)cc1)Nc1ccc2ccccc2c1	105% (inactive)
CCCCCCCC(=O)SCC/C=C/[C@@H]1CC(=O)NCc2cccc(n2)CN(Cc2ccc3ccccc3c2)CC(=O)N[C@@H](C(C)C)C(=O)O1	11% (inactive)
CCN1CCN(Cc2ccc(NC(=O)c3nc4ccc5[nH]ncc5c4c4c3CCCC4)cc2C(F)(F)F)CC1	-59% (active)
N#C/C(=N\Nc1ccccc1)C(=O)Nc1cc(-c2ccccc2)nn1-c1ccccc1	35.4% (inactive)
Cc1ccc(S(=O)(=O)NCCCNc2nccc(-c3c(-c4ccccc4)nc4sccn34)n2)cc1	-13.1% (active)

Compound	growth
CCOC(=O)c1cc2c(n(C)c1=O)-c1cnn(-c3ccc(OC)cc3)c1CC2	113% (inactive)
COc1ccc(-n2cc(COc3ccc4c5ccnc(C)c5n(CC(C)C)c4c3)nn2)cc1	-10.6% (active)
C#CCOc1cccc(Nc2ncnc3c(NC(=O)CCl)cccc23)c1	-59.1% (active)
Nc1cccc2cccc(O)c12	82.9% (inactive)
OC(c1cc2ccc(C(F)(F)F)cc2c2cc(C(F)(F)F)ccc12)C1CCCCN1 (stereo not given)	-72.8% (active)
NC(=S)N/N=C/c1ccc(OC(=O)COc2cc(Cl)c(Cl)cc2Cl)cn1	47.1% (inactive)
C[C@]12CC[C@@H]3c4cc(OC(F)F)c(OS(N)(=O)=O)cc4CC[C@H]3[C@@H]1CC[C@@H]2O	1.17% (active)
CCCC(=O)Oc1ccc(CC)cc1	97.6% (inactive)
O=C(/C=C/C12c3ccccc3C(c3ccccc31)C1C(=O)NC(=O)C12)c1ccco1 (stereo not given)	8.34% (active)
Oc1c(Cl)cc(Cl)cc1CNc1nccnn1	115% (inactive)
COC1CC(OC(=O)c2ccc([N+](=O)[O-])cc2)C(COC(=O)c2ccc([N+](=O)[O-])cc2)O1 (stereo not given)	97% (inactive)
CCOC1Oc2ccccc2C(=O)/C1=N/c1nccs1 (stereo not given)	106% (inactive)
CCOc1ccc2c(c1)CN(Cc1ccc(Cl)cc1)CO2	94.9% (inactive)
Oc1ccc2cc(Br)ccc2c1-c1c(O)ccc2cc(Br)ccc12	81.2% (inactive)
C/C(=N/N=C(N)N)c1ccc(N)cc1	60.1% (inactive)
COc1ccc(S(=O)(=O)n2cc(C(=O)C(=O)Nc3ccncc3)c3ccccc32)cc1F	-46.4% (active)
Nn1c(=O)c(=O)[nH]c2c(cnn2-c2ccccc2)c1=O	98.6% (inactive)
CC(=O)C1CC(C)CCC1C(C)C (stereo not given)	58.7% (inactive)
Cc1nn(-c2ccccc2)c2c1oc(=O)c1cc(Cl)ccc12	84.3% (inactive)
C[C@@H]1CN(c2nc3c(cc2F)c(=O)c(C(=O)O)cn3C(C)(C)C)C[C@H](C)N1	97% (inactive)
